From PubChem BioAssay (EPA / NIEHS) come the findings set out here.

SMILES strings stand for the structures. Results filed as inconclusive are left out. Active and inactive are the calls of the source. How the source made its calls: active means hit-call score of the fitted dose curve at least 0.9, where 1 is the maximum; inconclusive means response in the unintended direction; inactive means score below 0.9.

Read-out in the assay: ABC Transporter (ABCB11), ABCB11 (gene 8647)
As to the kind of experiment: CLD_ABCB11_48hr: CellzDirect (CLD) Gene Expression Assay for ABC Transporter (ABCB11) at 48 hours (AID 2283697). How it is done: CLD_48hr is a cell-based, multiplexed-readout assay that uses hepatocyte, a human liver primary cell, with measurements taken at 48 hours after chemical dosing in a 96-well plate.CLD_ABCB11_48hr is one of 16 assay component(s) measured or calculated from the CLD_48hr assay. It is designed to make measurements of mRNA induction, a form of inducible reporter, as detected with chemiluminescence signals by Quantitative Nuclease Protection Assay (qNPA) technology.Data from the assay component CLD_ABCB11_48hr was analyzed at the endpoint, CLD_ABCB11_48hr, in the positive analysis fitting direction relative to DMSO as the negative control and baseline of activity. Using a type of inducible reporter, gain-of-signal activity can be used to understand changes in the reporter gene as they relate to the gene ABCB11. Furthermore, this assay endpoint can be referred to as a primary readout. To generalize the intended target to other relatable targets, this assay endpoint is annotated to the transporter intended target family, where subfamily is ABC transporter.
Human hepatocyte cultures were treated daily for two consecutive days with fresh dosing solutions containing appropriate concentrations of the 320 ToxCast chemicals (chemical identities were blinded to CellzDirect and other ToxCast collaborators), vehicle control (0.2% DMSO), and positive control inducers as summarized in Table 1. Due to the large number of treatment groups and chemicals examined, the ToxCast chemicals were divided into two groups (spanning two independent cultures of hepatocytes from separate donor preparations (Hu778: ToxCast plates 1 and 2; Hu776: ToxCast plates 3 and 4). Each preparation of human hepatocyte cultures was treated with respective vehicle control, medium only control, set of six positive controls/reference chemicals for the five hepatic receptor pathways, and a subset of eight of the ToxCast chemicals (indoxacarb, pyrithiobac-sodium, norflurazon, cyhalofop-butyl, methomyl, thiram, acetochlor, and propiconazole). These replicate data, coupled with internal replicates designed within the blinded ToxCast chemical library, provided additional data to evaluate interindividual differences between hepatocyte preparations and their potential impact on chemical profiles.Cell morphology and integrity were evaluated using phase-contrast microscopy as an indicator of hepatocyte cell health (Tyson & Green, 1987). Cultures for each treatment group (i.e., media, vehicle [0.2% DMSO], positive control inducers [multiple concentrations], and the ToxCast chemicals [multiple concentrations]) were observed and cell morphology was assessed relative to vehicle control cultures at each harvest time point (0, 6, 24, or 48 h). […] Images were evaluated at the conclusion of the study to assess changes in cell integrity and account for the effects of chemical exposure on uncharacteristic changes in concentration-dependent gene expression profiles. The results from these determinations of apparent cytotoxicity were annotated (yes/no) alongside the corresponding qNPA data for reference.At the conclusion of each treatment period, hepatocyte cultures (96-well) were washed with 1 volume of HBSS, lysed by addition of 25 ul ArrayPlate lysis buffer (HTG, Tucson, AZ), and 70 ul/well of Denaturation Oil, denatured by incubation at 95C for 10 min, and frozen at approximately -70C until analysis by nuclease protection assay (qNPA) (Roberts et al., 2007). For qNPA analysis, cell lysates were thawed at 50C for approximately 30 min, qNPA probes were added, and samples were incubated at 95C for 10 min to begin the detection process by denaturing the target RNA, dissociating the duplexes and secondary structure hybridization. At the conclusion of the hybridization period, S1 nuclease reagent was added to each sample to digest all nonprotected nucleotides at 50C for 60-90 min. […]
In the case of `CS/C(C)=N/OC(=O)N(C)SN(C)C(=O)O/N=C(\C)SC`, the call was inactive.

In the case of `COc1nc(NC(C)C)nc(NC(C)C)n1`, the compound was classed as inactive.

As for `O=C(O)c1nc(Cl)ccc1Cl`, the half-maximal activity concentration (AC50) was 6.55 µM (active).

Regarding `Oc1ccccc1-c1ccccc1`, the outcome was inactive.

As for `CCON=C(CC)C1=C(O)CC(c2c(C)cc(C)cc2C)CC1=O` (stereo unspecified), the call was inactive.

Consider `C#CCOS(=O)OC1CCCCC1Oc1ccc(C(C)(C)C)cc1` (stereo unspecified), for which the result was inactive.

On to `Cc1c(F)c(F)c(COC(=O)C2C(/C=C(\Cl)C(F)(F)F)C2(C)C)c(F)c1F` (stereo unspecified), for which the compound was classed as inactive.

As for `CN(C)C(=S)SSC(=S)N(C)C`, the compound was classed as inactive.

As for `COC(=O)C=C(C)OP(=O)(OC)OC`, the compound was called inactive.

Take `COc1nc(C)nc(NC(=O)NS(=O)(=O)c2ccccc2Cl)n1`: the call was inactive.

Turning to `COC(=O)N(OC)c1ccccc1COc1ccn(-c2ccc(Cl)cc2)n1`, the concentration at half-maximal activity (AC50) is 35.7 µM (active).

On to `COc1nc(C)nc(NC(=O)NS(=O)(=O)c2ccccc2CCC(F)(F)F)n1`, for which the compound was called inactive.

With `COC(=O)C(C)Oc1ccc(Oc2ccc(Cl)cc2Cl)cc1` (stereo unspecified), the outcome was inactive.

Regarding `CCc1nn(C)c(C(=O)NCc2ccc(C(C)(C)C)cc2)c1Cl`, the AC50 was 37 µM (active).

In the case of `CC(C)(C)c1ccc(CSc2cnn(C(C)(C)C)c(=O)c2Cl)cc1`, the result was inactive.

For `COC(=O)c1ccccc1C(=O)OC`, the result was inactive.

The term AC50 denotes the concentration giving half of the maximal activity seen.
